Reference: the supplement of paper PMC6555819

tested on: PPARg:RXRa (NR concentration 180 nM, RXRa partner concentration 90 nM); assay: PBM binding z-score (relative to random genomic background probes); higher = stronger binding; sequences stand for … in GC…GCGATTGACAGCGTAGAATGAAGG
How it was run: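 Antibodies against each partner of ligand-free nuclear receptor dimers (one per run) detected binding on custom Agilent 4×180K protein-binding microarrays after 1 h incubation. The double-stranded probes had 34-nt variable regions carrying direct-repeat seeds, single-nucleotide variants, half-site ablations and random human genomic background sequences. Binding z-scores, from regression-normalized fluorescence, use the random background probes as reference.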

Sequence	PBM binding z-score
CGAACTAGGTCAGAACAGGACAGTGAAGGATGAT	4.94
TCTTGTAGATCAAAGGTTATGAAAGCCGAAGCCT	7.9
CGTCCAAGGTCATAGGAGGTCCGTGAAGACAGAT	4.52
TCGCGTAGGTTAGTCGGGGCATTCAGCCAACATA	-0.444
ATCTCTAAGTAAGACTCAGTTCAGTGAAGAACGC	-0.0993
CCTACGGGGCCATCAGGTCATTGATATCAACGTT	1.25
ACTAGCAGGCCCAGGGTCACTCAAGATTAGTCCG	1.36
AGTCAAAGTTCACTAGGTAACGTACGATTCAGCT	7.47
TATACAGGGTCAAAGGCCAGAGGACGAATGTCGA	8.38
CCTATTAGTTGACCATAAGGGCAACAGAAGCTCG	0.639
GTACCAAGGTGAATAGGTCTTTGATGAGTAGGCG	0.96
AGAATGAGGTTATACGTAGATAAGGGAAGAAAGT	2.47
CGTCCAAGGTCAAGGTTAGTGAAAGAGACTCGAA	5.02
CGTCCAATGTCAGAGAGGTCAGTGAATGCCGAGT	0.78
CCTAGCAGGCCAGGCTCACTCAAGCATTTCGCTT	-0.439
CAAACTAGGTCACGAAAGGACAAAGTCGAATGAC	9.21
TCTTGTAGATCAAGAAGGTTAAGAAAGCCTGAGT	-0.11
GGAACGAGGGCATTCGAGTTAATAGCATGGCGAT	1.18
CTACCAAGGTGAACAAGGCCGTTGATTACTATTC	0.647
TCTGCAAGGTCAGTTGGTCAGCTAACGAGCTGCC	1.45
GCTAGAAGGCCATTTGGGTCACTCAATGACGGGC	0.807
CGTCAAAGTGCAACTAAGGTAACGTAAAGCACGC	0.842
